FECH inh = blocks human mitochondrial ferrochelatase activity; P22830; purified FECH, Ni-mesoporphyrin absorbance 550 nm; calls only at 10 µM (by protocol); actives 3.3% (n = 20,000); AID 1671448;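 active = enzyme reaction rate more than 3 SD below the solvent-only control wells on the same plate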;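 note: lower slope than DMSO wells means FECH inhibition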
Target sequence (P22830 whole entry, looked up): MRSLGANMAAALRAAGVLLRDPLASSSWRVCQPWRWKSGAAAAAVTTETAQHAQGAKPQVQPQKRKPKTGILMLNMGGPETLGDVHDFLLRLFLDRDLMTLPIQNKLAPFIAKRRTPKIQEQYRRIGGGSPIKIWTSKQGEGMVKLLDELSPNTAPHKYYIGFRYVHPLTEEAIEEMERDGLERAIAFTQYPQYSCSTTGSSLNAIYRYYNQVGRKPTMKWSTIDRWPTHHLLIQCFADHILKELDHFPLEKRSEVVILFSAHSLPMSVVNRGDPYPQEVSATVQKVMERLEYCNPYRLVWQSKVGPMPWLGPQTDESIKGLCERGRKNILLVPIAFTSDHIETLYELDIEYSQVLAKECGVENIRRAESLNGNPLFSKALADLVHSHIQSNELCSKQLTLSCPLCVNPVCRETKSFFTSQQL
Calls only; i = inactive; + = active, no number. This is one part of a sample in which hits are shown more often than they occur.

SMILES	FECH inh
O=C(O)C1(CCc2ccccc2)CCCN(c2ncnc3c2CCC3)C1 (stereo not drawn)	i
O=C(CN1CCN(Cc2ccc(F)cc2Cl)S1(=O)=O)Nc1ccc2c(c1)OCO2	i
CC(C)OCCCNc1nc(Nc2ccc(F)cc2)c2cnn(-c3ccccc3)c2n1	i
Cc1ccc(-n2c(CN3CCN(S(=O)(=O)c4cccs4)CC3)nc3cccnc32)cc1	+
CC1CCN(c2cc(C(C)C)nc3nc(-c4cccnc4)nn23)CC1	i
Cc1cccc(C(=O)Nc2nc3n(n2)C(c2c(F)cccc2Cl)C=C(c2ccc(Cl)cc2)N3)c1 (stereo not drawn)	+
COc1ccc(OCc2nc(C(=O)N3CC4(C)CN(C)CC(C)(C3)C4)co2)cc1	+
CC(=O)Nc1nc2n(n1)C(c1ccc(Cl)cc1)C=C(c1ccc(Cl)cc1)N2 (stereo not drawn)	i
O=C(NCCc1nc2c(s1)CCCC2)c1cc(=O)c2ccccc2o1	i
Cc1ccc(C2=CC(c3ccccc3Cl)n3nc(NC(=O)c4cccnc4)nc3N2)cc1 (stereo not drawn)	+
Cc1cc(C)c(NC(=O)CN2CCCN(Cc3ccc(Cl)cc3)S2(=O)=O)c(C)c1	i
CN1CCC=C(Cn2nccc2NC(=O)COc2ccccc2)C1	i
COc1ccc(C(=O)N2CCN(Cc3ccc(-c4ccn[nH]4)s3)CC2)cc1	i
CCN(CC)C(=O)[C@@H]1C[C@H](N)CN1C(=O)c1c(C)n(C)c2ccc(O)cc12	i
CCc1cc(Sc2ccccc2NC(=O)c2ccccc2C)n2nc(C)nc2n1	i
Cc1nc2nc[nH]n2c(=O)c1NC(=O)Nc1cccc(C(F)(F)F)c1	i
O=C(NCc1ccccn1)c1nc[nH]c1C(=O)NCc1cccc(C(F)(F)F)c1	+
COCCn1c(CNC(=O)Cc2ccc(F)cc2)nc2cccnc21	i
CN(CCCNC(=O)C1CCCN1c1nnc(N2CCCC2=O)s1)C1CCCCC1 (stereo not drawn)	i
COc1ccc(NCc2nc3nc4c(c(=O)n3[nH]2)CCC4)c(OC)c1	i
Cc1ccc(NCc2cc(=O)n3[nH]c(NCc4ccccc4)nc3n2)c(C)c1	i
Cc1c(NC(=O)COc2cccnc2)cccc1C(=O)NC(C)(C)C	i
Cc1cccn2c(CNC(C)Cn3cncn3)cnc12 (stereo not drawn)	i
COc1c(F)ccc(C(=O)N(C)Cc2ncc[nH]2)c1F	i
CC(=O)Nc1cccc(-c2ncccc2NC(=O)C(C)C)c1	i
SMILES	FECH inh
CCc1nc2nc(C)c(NC(=O)Nc3ccc4c(c3)OCCO4)c(=O)n2[nH]1	i
CCC(Cn1ccnc1)NC(=O)c1cccc(CC2CCNCC2)c1 (stereo not drawn)	i
COC(=O)CC1=CC(=O)N(CC(=O)Nc2ccc(F)c(Cl)c2)c2ccccc2N1	i
Cc1cc(NC(=O)COc2ccc(C(C)C)cc2)n(-c2ncnc3c2cnn3-c2cccc(C)c2C)n1	+
NC(=O)c1ccc(N2CCN(Cc3ccc4ccccc4n3)CC2)nc1	i
CCc1nc2nc(C)c(NC(=O)Nc3cccc(F)c3)c(=O)n2[nH]1	i
Cc1ccc(Cl)cc1N1CCN(C(=O)c2nc3ccccc3n(C)c2=O)CC1	i
CCOc1ccc(NC(=O)c2cc(-c3ccc(OC)c(S(N)(=O)=O)c3)n[nH]2)cc1	i
O=C(CN1CCCN(Cc2cccc(F)c2)S1(=O)=O)Nc1ccccc1	i
COc1ccc(CNS(=O)(=O)c2cc(N3C(=O)CCS3(=O)=O)ccc2C)cc1OC	+
Cc1ccc(Cl)cc1NC(=O)CN1CCN(Cc2ccccc2F)S1(=O)=O	i
COc1ccccc1C(=O)Nc1ccccc1Sc1c(C)c(C)nc2ncnn12	i
Cc1ccc(S(=O)(=O)N(Cc2nc3nc(C)cc(C)n3n2)c2ccc(Cl)cc2)cc1	+
Cc1cc(Sc2ccc(NC(=O)Nc3ccc(Cl)cc3)cc2)n2nc(C)nc2n1	i
Cc1cccc(N2CCN(C(=O)c3nc4ccccc4n(C)c3=O)CC2C)c1 (stereo not drawn)	+
Cn1ccnc1-c1nccn1-c1cccc(CN2CCCC2)c1	i
CN(Cc1ccncc1)Cc1nc(-c2cccnc2)no1	i
COC(=O)c1ccc(OC)c(CN2CCN(Cc3ccc(F)cc3Cl)S2(=O)=O)c1	i
O=C(NCC(c1ccccn1)N1CCOCC1)c1cn(-c2ccccc2)nn1 (stereo not drawn)	i
COc1ccc(C(=O)N2C[C@@H](O)[C@H](NCc3ccc4c(c3)OCO4)C2)cc1	i
CC(C)CN(CC(C)C)c1ncc(NS(=O)(=O)c2ccccc2)cc1C(=O)O	i
CSc1ccccc1C(=O)Nc1cc(C)nn1-c1ncnc2c1cnn2-c1ccc(C)cc1C	i
Cc1cccc(NC(=O)c2nc(N3CCOCC3)c3oc4ccccc4c3n2)c1C	i
CCCCN(CC)c1ncc(NS(=O)(=O)c2ccc(Br)cc2)cc1C(=O)O	i
CN(CCC(C)(C)O)Cc1cccc(Cl)c1F	+
SMILES	FECH inh
Cc1ccccc1Cn1cc(C(=O)NCc2csc(N)n2)nn1	i
COc1nc2c(cc1C(=O)NCCC1CN(C)CCO1)CCC2 (stereo not drawn)	i
O=C(CCC(=O)N1CCc2cc(S(=O)(=O)N3CCc4ccccc4C3)ccc21)N1CCCCCC1	i
CCCc1c(C)nc2ncnn2c1Sc1ccc(NC(=O)c2cc(OC)cc(OC)c2)cc1	+
NC1(C(=O)O)CCN(Cc2cnc(-c3cccc4ccccc34)nc2)C1 (stereo not drawn)	i
O=C(Nc1ccccc1)N1CCC(n2cnc3cccnc32)CC1	+
CNS(=O)(=O)CCNc1nc(C)nc2c1CCN(C)CC2	i
COc1ccc(-c2cc(N3CCN(C(=O)NCCc4ccccc4)CC3)ncn2)cc1	i
CCn1cc(CN(C(=O)c2nccc3ccccc23)C(C)C)cn1	i
O=C(Nc1nc2n(n1)C(c1c(F)cccc1Cl)C=C(c1ccccc1)N2)c1ccccc1 (stereo not drawn)	+
Cc1cccc(C)c1NCc1cc(=O)n2[nH]c(NCc3ccccc3)nc2n1	i
COc1ccc(-c2nc(C(N)=O)c3c(n2)n(-c2ccc(F)cc2)c(=O)n3C)cc1	i
CS(=O)(=O)c1ccc(Cc2nc(CCc3ccccc3)n[nH]2)cc1	i
Cc1ccc(-c2nc3cccnc3n2CCNS(=O)(=O)c2ccc(C)c(C)c2)cc1	+
COCCN1C(=O)CSc2c(c(C)nn2-c2ccccc2)C1C(=O)NCc1ccccc1OC (stereo not drawn)	i
CCCSCCCNC(=O)c1ccc(CN2C(=O)CCn3nc(-c4ccc(OC)cc4)cc32)cc1	i
CCCNC(=O)c1[nH]cnc1C(=O)NC1CCc2ccccc21 (stereo not drawn)	i
COc1ccccc1C(=O)Nc1cc(C)nn1-c1ncnc2c1cnn2-c1ccc(Cl)cc1	i
O=C(NC1CCCC1)N1CCC(n2cnc3cccnc32)CC1	+
OCc1ccccc1-c1ccc(-c2nc(CCc3ccccc3)no2)cn1	i
CCc1cc(Sc2ccc(NC(C)=O)cc2)n2ncnc2n1	i
Cc1ccccc1CN1CCN(Cc2ccccc2C)S1(=O)=O	+
Cc1cccc(NCc2cc(=O)n3[nH]c(-c4ccc(C(C)(C)C)cc4)nc3n2)c1C	i
Cc1cc(NC(=O)c2ccccc2C(F)(F)F)n(-c2ncnc3c2cnn3-c2ccc(Cl)cc2)n1	i
CCN(CC)S(=O)(=O)N1CCC(C(=O)Nc2ccc3sc(NC(=O)C(C)C)nc3c2)CC1	i
COc1ccc(S(=O)(=O)NCc2nc3cccnc3n2C)cc1	i
COc1ccc(-c2cc(N3CCN(C(=O)Nc4cccc(OC)c4)CC3)ncn2)cc1	i
CCC1CN(C(=O)c2cc(C(C)C)on2)CCC(=O)N1Cc1ccccc1 (stereo not drawn)	i
